High-throughput results as filed in PubChem BioAssay.
Sampled rows, rich in hits. Any-hit rate of the full collection: about 3.1%.
MEKK3 PB1 HTS = MEKK3-MEK5 PB1 interaction, increase or decrease. Q99759. bead-based flow cytometry, Alexa488-MEK5 binding to MEKK3; actives lie on both sides; 0 = blocked by unlabeled MEK5, 100 = vehicle. binding response (% of control), % at 10 µM. 290,000 tested, 1.4% active. AID 1529;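 active = binding response more than 3 SD above or below the average of its plate-row segment, actives on both sides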;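 note: Alexa488 bead fluorescence after subtracting the streptavidin-only scavenger bead signal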
PREPL inhibitor = human PREPL enzyme inhibition; inhibition, % at 5.96 µM; recombinant PREPL, fluorescence polarization activity-based probe; AID 2751; Q4J6C6; 320,000 tested, 0.68% active; in the data active = inhibition above about 43%
ATG4B inh = inhibitors of human ATG4B cysteine protease. Q9Y4P1. ATG4B cleavage of LC3-PLA2, NBD-HPC fluorescence, 1 h. inhibition, % at 8.33 µM. 340,000 tested, 0.51% active; in the data active = inhibition above about 40%
Target sequence (Q9Y4P1 whole entry, looked up): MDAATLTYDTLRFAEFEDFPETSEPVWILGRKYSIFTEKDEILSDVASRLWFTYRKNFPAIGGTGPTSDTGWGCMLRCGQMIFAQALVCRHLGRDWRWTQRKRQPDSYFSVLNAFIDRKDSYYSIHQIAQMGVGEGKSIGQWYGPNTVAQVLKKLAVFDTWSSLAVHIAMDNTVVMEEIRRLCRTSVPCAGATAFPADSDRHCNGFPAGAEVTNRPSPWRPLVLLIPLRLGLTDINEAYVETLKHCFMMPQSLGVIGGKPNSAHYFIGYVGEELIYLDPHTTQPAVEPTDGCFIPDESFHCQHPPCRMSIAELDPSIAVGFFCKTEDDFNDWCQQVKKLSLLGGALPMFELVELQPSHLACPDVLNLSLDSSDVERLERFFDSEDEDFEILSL
MEKK2mut PB1 HTS = signal of MEK5 binding to mutant human MEKK2 PB1 domain; bead flow cytometry, Alexa488-MEK5 binding to MEKK2 mutant; percent response, % at 10 µM; 290,000 tested, 0.35% active; AID 1530; in the data active = percent response above about 24%, passing the limit was not always enough
MEKK2 WT-MEK5 = raises or lowers MEK5 binding to wildtype human MEKK2 PB1 domain; Q9Y2U5; bead flow cytometry, Alexa488-MEK5 binding to MEKK2 WT; actives lie on both sides; binding response (% of control), % at 10 µM; 290,000 tested, 1.1% active; in the data active = binding response below about 67% or above about 130%
UBC13 inh = inhibitors of human UBC13 polyubiquitin chain formation. P61088. TR-FRET. inhibition, % at 20 µM. 330,000 tested, 0.47% active; in the data active = inhibition above about 45%, passing the limit was not always enough
Target sequence (P61088 whole entry, looked up): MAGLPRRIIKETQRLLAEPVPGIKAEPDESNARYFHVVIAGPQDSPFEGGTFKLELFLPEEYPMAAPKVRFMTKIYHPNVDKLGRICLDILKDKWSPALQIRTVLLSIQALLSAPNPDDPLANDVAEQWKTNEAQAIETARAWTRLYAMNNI
MEKK2wt confirm = raises or lowers MEK5 binding to wildtype human MEKK2, retest | shares compounds with MEKK3 PB1 HTS | bead flow cytometry, Alexa488-MEK5 binding to MEKK2 WT; actives lie on both sides | binding response (% of control), % at 10 µM | 5,900 tested, 2.4% active | AID 1892; in the data active = binding response below about 16% or above about 210%; inactive = in between
MEKK2mut-MEK5 = signal of MEK5 binding to mutant human MEKK2, retest; shares compounds with MEKK3 PB1 HTS; bead flow cytometry, Alexa488-MEK5 binding to MEKK2 mutant; percent response, % at 10 µM; 5,900 tested, 2% active; AID 1893; in the data active = percent response mostly above about 71%, no sharp cut-off; inactive = mostly below about 38%;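 note: higher means compound restores mutant binding toward wildtype level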
MEKK3 confirm = confirmation of inhibitors of MEK5 binding to human MEKK3; shares compounds with MEKK3 PB1 HTS; bead flow cytometry, Alexa488-MEK5 binding to MEKK3; hits give low values; binding response (% of control), % at 10 µM; 5,900 tested, 1.8% active;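 active = binding response below 72% of control, or above a set upper limit, though filed actives all read lower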;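 note: lower values mean stronger disruption of MEK5 binding to MEKK3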
A number is an active result; i = inactive; nt = no result shown; [ ] = remark or other dose.

SMILES	MEKK3 PB1 HTS	PREPL inhibitor	ATG4B inh	MEKK2mut PB1 HTS	MEKK2 WT-MEK5	UBC13 inh	MEKK2wt confirm	MEKK2mut-MEK5	MEKK3 confirm
Cc1c2cnn(CC(=O)NCCCN3CCCCC3C)c(=O)c2c(C)n1Cc1ccccc1 (stereo unspecified)	i	i	i	28	145	i	i	i	i
CCCCN1C(N)=NC[C@@H]1C(C)O (stereo partly specified)	i	i	i	i	i	i	nt	nt	nt
O=C(CCc1c[nH]c2ccccc12)NCCc1ccc(O)cc1	i	i	i	i	i	i	nt	nt	nt
CCOc1ccc(CCNC(=O)c2cccc(S(=O)(=O)N3CCCCC3)c2)cc1OCC	nt	i	i	nt	nt	i	nt	nt	nt
S=c1[nH]nc(COc2ccc(Cl)cc2)n1Cc1ccco1	155	i	i	i	i	i	i	i	i
Oc1ccccc1-c1nc(NC2CCCC2)c2ccccc2n1	i	i	i	i	i	i	nt	nt	nt
CCOc1ccccc1CNC(=O)C1CCN(c2nnc(C)c3c(C)n(-c4ccc(C)cc4)nc23)CC1	i	i	i	i	i	i	nt	nt	nt
CCCCn1c(N)c(N(CC)C(=O)c2ccc([N+](=O)[O-])c(C)c2)c(=O)[nH]c1=O	i	i	i	i	i	i	nt	nt	nt
Cc1ccc2c(c1C)NC(C(=O)O)C1CC=CC21 (stereo unspecified)	i	i	i	36	39	i	i	i	i
Cc1nc2cc(C(=O)O)ccc2n1C1CCCCC1	i	i	i	i	i	i	nt	nt	nt
O=C(O)c1ccccc1S(=O)(=O)NCC(O)COC1CCCCC1 (stereo unspecified)	i	i	i	i	i	i	nt	nt	nt
CN(C(=O)CSc1nc(-c2ccccc2)c(-c2ccccc2)o1)C1CCS(=O)(=O)C1 (stereo unspecified)	i	i	i	i	i	i	nt	nt	nt
C/C(C/C(C)=C1/SC(=S)NC1=O)=C1\SC(=S)NC1=O	i	nt	68	i	i	nt	nt	nt	nt
Cc1cccc(C(C)(C)C)c1OCCn1ccnc1	-1.0[inhibitor]	i	i	i	-1.0[inhibitor]	i	i	i	i
COc1ccc(NC2CCCN(C(=O)c3ccc(OC)cc3OC)C2)cc1 (stereo unspecified)	i	i	i	i	i	i	nt	nt	nt
Cc1ccc(S(=O)(=O)NC(=O)Nc2ccccc2)cc1	i	i	i	i	i	i	nt	nt	nt
COc1ccc(C(=O)N/N=C/c2ccc(OC)c(COc3ccc(F)cc3F)c2)cc1	i	i	i	i	i	i	nt	nt	nt
CN(C)CCN(C)Cc1c2ccccc2c(CN(C)CCN(C)C)c2ccccc12	i	i	i	24	i	i	i	i	i
Cc1ccnn1CCC(=O)O	129	i	i	i	i	i	i	i	i
CCOC(=O)c1nc2ccccc2s1	2.0[inhibitor]	i	i	i	2.0[inhibitor]	i	i	i	i
CCOc1ccc(-c2noc(=O)[nH]2)cc1	23[inhibitor]	i	i	i	39[inhibitor]	i	i	i	i
O=C(CCC(=O)Nc1ccc(Cl)cc1Cl)NNC(=O)[C@@H]1CCCC[C@@H]1C(=O)O	1.0[inhibitor]	i	i	i	1.0[inhibitor]	nt	i	i	i
CCOCCn1c(CN2CCc3ccccc3C2)nc2c1c(=O)n(C)c(=O)n2C	i	i	i	i	i	i	nt	nt	nt
CCN(CC(=O)Nc1ccc(NC(C)=O)cc1)C(=O)C(c1ccccc1)c1ccccc1	131.0	i	i	i	i	i	i	i	i
CN(C(=O)c1ccc(NC(=O)Cc2ccc(NC(=O)C3CCCN(C(=O)C4CC4)C3)cc2)cc1)C1CC1 (stereo unspecified)	nt	i	i	nt	nt	i	nt	nt	nt
SMILES	MEKK3 PB1 HTS	PREPL inhibitor	ATG4B inh	MEKK2mut PB1 HTS	MEKK2 WT-MEK5	UBC13 inh	MEKK2wt confirm	MEKK2mut-MEK5	MEKK3 confirm
CCOC(=O)C1CCN(C(=O)CNC(=O)c2nn(-c3ccc(OC)cc3)c(=O)c3ccccc23)CC1	i	i	i	i	i	i	nt	nt	nt
CCCN(CCC)CCNC(=S)Nc1ccc2nc3n(c(=O)c2c1)CCCCC3	i	i	i	i	i	i	nt	nt	nt
COc1ccccc1OCCNC(=O)CN1C(=O)NC2(CCCC2)C1=O	nt	nt	i	nt	nt	i	nt	nt	nt
CCOc1cc(Cl)c(S(=O)(=O)NCCCn2ccnc2)cc1Cl	i	i	i	i	i	i	nt	nt	nt
CCCCCOC(=O)Cn1c(=O)oc2ccccc21	i	i	i	i	i	i	nt	nt	nt
COc1cccc(N2[C@@H](CC(C)=O)c3ccc(/C=C/C(C)=O)cc3S2(=O)=O)c1	i	i	i	i	i	i	nt	nt	nt
CC(=O)Nc1ccc(NC(=S)NC(=O)/C=C/c2ccco2)cc1	40[inhibitor]	i	i	i	16[inhibitor]	i	i	i	i
CCC(NS(=O)(=O)c1ccc(OC)cc1)C(=O)O (stereo unspecified)	i	i	i	i	i	i	nt	nt	nt
O=[N+]([O-])c1ccccc1N/N=C/c1c[nH]c2ccccc12	i	i	i	i	i	i	nt	nt	nt
Cn1cnnc1SCC(=O)Nc1ncc(C(F)(F)F)cc1Cl	i	i	i	i	i	i	nt	nt	nt
CC1CCCCN1C(=O)CSc1nc2ccccc2[nH]1 (stereo unspecified)	143	i	i	i	i	i	i	i	i
Cc1onc(-c2ccccc2Cl)c1C(=O)NCCN1Cc2ccccc2C1=O	1.0[inhibitor]	i	i	i	2.0[inhibitor]	i	i	i	i
CCOC(=O)C1CSC2(CCC(c3ccccc3)CC2)N1 (stereo unspecified)	146	i	i	i	i	i	i	i	i
CC1Cc2ccccc2N1S(=O)(=O)c1cccs1 (stereo unspecified)	i	i	i	i	8.0[inhibitor]	i	i	i	i
Cc1cccc(C(=O)Nc2scc(-c3ccc(Br)cc3)c2C(=O)O)c1	nt	i	i	nt	nt	i	nt	nt	nt
CCS(=O)CC(=O)Nc1c(-c2ccccc2)oc2ccccc2c1=O (stereo unspecified)	i	i	i	i	i	i	nt	nt	nt
CCCn1c(=NC(=O)c2ccco2)c(C(=O)OCC)cc2c(=O)n3ccccc3nc21	2.0[inhibitor]	i	i	i	-2.0[inhibitor]	i	i	i	i
O=C(CN(c1cccc([N+](=O)[O-])c1)S(=O)(=O)c1ccccc1)N(Cc1ccccc1)Cc1ccccc1	137	i	i	i	i	i	i	i	i
CN(C)CCOc1ccc(/C(=C(/CCCl)c2ccccc2)c2ccccc2)cc1	i	i	i	i	176.0	i	i	i	i
CCOc1ccc(CN(C)CC(O)COC(c2ccc(OC)cc2)c2ccc(OC)cc2)cc1 (stereo unspecified)	i	i	i	35	180	i	nt	nt	nt
CN1CCCc2cc(C=O)ccc21	i	i	i	i	i	i	nt	nt	nt
CCn1c(/C=N/Nc2ccc(C(=O)O)cc2)nc2ccccc21	133	i	i	i	i	i	i	i	i
Cc1cc(C)nc(-n2nc(C)c(Br)c2Nc2ccc(Br)cc2)n1	i	i	i	i	i	i	nt	nt	nt
